Source: PubChem (The Scripps Research Institute Molecular Screening Center)
TbREL1 inh – TbREL1 RNA ligase inhibitors, primary screen, biochemical, FRET fluorescence; RNA-editing ligase 1, mitochondrial (Trypanosoma brucei brucei), P86926; TbREL1 RNA ligation; inhibition, % at 9.66 µM; 89,000 tested, 0.49% active;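 active means inhibition above the mean inhibition across all screened compounds plus 3 SD, cut at about 11% in these data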;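 further: 0% = plate median of test wells and 100% = NSC42067 control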
Target sequence (P86926 whole entry, looked up): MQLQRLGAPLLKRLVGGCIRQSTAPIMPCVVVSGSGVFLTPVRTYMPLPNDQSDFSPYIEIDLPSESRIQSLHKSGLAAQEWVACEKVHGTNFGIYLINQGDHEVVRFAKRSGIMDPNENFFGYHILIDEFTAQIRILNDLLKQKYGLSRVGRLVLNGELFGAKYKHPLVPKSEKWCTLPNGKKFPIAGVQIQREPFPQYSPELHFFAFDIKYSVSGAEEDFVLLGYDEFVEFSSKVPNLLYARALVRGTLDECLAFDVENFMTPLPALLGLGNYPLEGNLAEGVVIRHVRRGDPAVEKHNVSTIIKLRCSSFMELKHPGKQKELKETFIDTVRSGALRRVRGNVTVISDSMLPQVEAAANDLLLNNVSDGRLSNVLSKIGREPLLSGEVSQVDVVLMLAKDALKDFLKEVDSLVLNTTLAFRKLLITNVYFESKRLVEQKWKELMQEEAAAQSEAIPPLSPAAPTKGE
TbREL1 conf – TbREL1 RNA ligase inhibitors, confirmation, biochemical, FRET fluorescence, triplicate; TbREL1 RNA ligation; 390 tested, 37% active; inhibition, % at 9.66 µM; shares compounds with TbREL1 inh;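 active means mean inhibition across replicates above a set limit taken from the earlier primary screen, cut at about 11% in these data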;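 further: 0% = REL1 with substrate and DMSO and 100% = REL1 plus control inhibitor NSC42067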
* marks the source's active call; other numbers are inactive results. The full list was thinned out, with hits kept by preference.

SMILES	TbREL1 inh	others
O=C(O)/C=C/c1cnc2ccccc2c1	2
O=C(COc1ccc(Cl)cc1)NNC(=O)c1ccncc1	0
CC(C)N(C(=O)CSc1ncnc2sc(-c3ccccc3)cc12)C(C)C	-3
CCOc1ccc2nc(NC(=O)c3cnccn3)sc2c1	2
Cn1nnnc1SCCOc1ccc(C#N)cc1	-2
CC1CN(S(=O)(=O)c2ccc(C(=O)Nc3ccc(S(=O)(=O)N4CCOCC4)cc3)cc2)CC(C)O1 (stereo unspecified)	-1
CC(=O)c1ccc2c(c1)OCCOCCOCCO2	2
Cc1cccc(C(=O)NCC2CCN(C(=O)c3cccc(C)c3)CC2)c1	-1
COC(=O)C1=C(C)N(Cc2ccccc2)C(=S)NC1c1ccc(-c2ccccc2)cc1 (stereo unspecified)	-6
COc1ccc([C@H]2C=C(C(=O)O)O[C@@H](OCc3ccc(CO)cc3)C2)cc1	5
COC(=O)C1=C(C)N(Cc2ccc(C(F)(F)F)cc2)C(=NCc2ccccc2C(F)(F)F)NC1c1ccccc1C(F)(F)F (stereo unspecified)	17*	TbREL1 conf=23*
Clc1ccc(OCCNCCc2ccccc2)cc1	4
O=C(SCC(O)C(O)CS)c1cccs1 (stereo unspecified)	18*	TbREL1 conf=4
COc1ccc(-c2cn(CCO)c(CCN)n2)cc1	1
Cc1cc(=O)oc2cc(OCC(=O)OCC(=O)Nc3ccc(C(N)=O)cc3)ccc12	-4
CC(=O)c1ccc2c(c1)C1C=CCC1C(c1ccc(S(=O)(=O)N3CCOCC3)cc1)N2 (stereo unspecified)	-2
O=C1C2C(C(=O)N1Cc1ccco1)C1C=CC2C12CC2 (stereo unspecified)	-2
O=C(O)c1ccc2c(c1)C1C=CCC1C(c1ccncc1)N2 (stereo unspecified)	2
CCCCN(Cc1ccccc1)C(=O)c1cnc2n(c1=O)CCS2	0
c1ccc(-c2cccc(CNc3nc(-c4ccccn4)nnc3-c3ccccc3)c2)cc1	5
C/C(=N\NC(=O)c1ccncc1)c1ccc(NC(=O)c2ccc(Cl)cc2)cc1	5
COc1ccc(NC(=O)CSc2nc(C)c3c(c2C#N)CCCC3)cc1	-2
CC(C)(C)C(=O)Nc1ccc2c(c1)-c1cc(NC(=O)C(C)(C)C)ccc1C2	0
NC(=O)c1ccc2nc(NC(=O)c3ccc(N)cc3)sc2c1	4
Cc1cc(NS(=O)(=O)c2ccc(NC(=O)CSc3nnc(-c4ccncc4)n3Cc3ccco3)cc2)nc(C)n1	35*	TbREL1 conf=0
SMILES	TbREL1 inh	others
CN(C)CCOCCOc1ccccc1-c1ccccc1	15*	TbREL1 conf=6
CCN1C(=NCc2cccc(Cl)c2)N[C@@H](c2cccc(F)c2)C(C(=O)OC)=C1C	7
CC(C)(C)c1ccc(-c2nn(CCC#N)cc2/C=N/O)cc1	2
O=C(NCc1cccs1)C1C2C=CC3(CN(Cc4ccccc4)C(=O)C13)O2 (stereo unspecified)	2
CCOc1ccc2[nH]c3nc(SCC(=O)NCC4CCCO4)nnc3c2c1 (stereo unspecified)	-1
Nc1nnc(SCC(=O)c2ccc3ccccc3c2)s1	-2
COc1cc(-c2cc3nc(NCCOc4ccccc4)ccn3n2)cc(OC)c1OC	-3
COC(=O)C1=C(C)N(c2ccccc2)C(=S)NC1c1ccccc1C(F)(F)F (stereo unspecified)	-5
O=C(Cn1cnc2c(OCc3ccccc3)ncnc21)NCCN1CCOCC1	0
CCCSc1nnc(NC(=O)CSc2sc3c(O)cc(=O)[nH]c3c2C#N)s1	27*	TbREL1 conf=16*
Cc1ccc(N(C)S(=O)(=O)c2c[nH]c3ccc([N+](=O)[O-])cc23)cc1	14*	TbREL1 conf=9
COc1ccccc1CC(NC(C)=O)C(=O)NC1CCN(S(=O)(=O)c2ccc(NC(C)=O)cc2)CC1 (stereo unspecified)	-2
CC(=O)NCCOc1cccc2ccccc12	4
CC(=O)Nc1ccc(S(=O)(=O)N2CCN(c3ccc(C(C)=O)cc3)CC2)cc1	5
CC(C)c1cc(C(=O)NCCc2ccccc2)no1	11*	TbREL1 conf=1
N#C/C(=C/c1cccc(O)c1)C(=O)NCc1ccc(Cl)cc1	4
Cc1ccc(C(=O)N2CCC(C(=O)c3ccc(Cl)cc3)CC2)cc1	0
O=C(O)c1cc(N2C(=O)C=CC2=O)cc(N2C(=O)C=CC2=O)c1	85*	TbREL1 conf=30*
COC(=O)C1=C(C)N(Cc2ccccc2C(F)(F)F)C(=NCc2ccc3c(c2)OCO3)NC1c1ccc(Cl)cc1 (stereo unspecified)	11
COc1ccc(-c2cc(C(=O)N/N=C/c3sccc3C)c3ccccc3n2)c(OC)c1	3
COc1ccc(F)c(-c2nc(CN3CCN(C(=O)c4ccco4)CC3)c(C)o2)c1	-3
CCc1noc(C)c1C(=O)Nc1cccc(S(=O)(=O)N(C)c2ccccc2)c1	-3
CC(=O)c1c(-c2ccc(C)cc2)nc2c3ccccc3ccn12	-2
COc1cc(CNCc2ccccn2)ccc1OCC(=O)NC(C)(C)C	1
CCOC(=O)c1c(N)sc2c1CCS(=O)(=O)C2	7
SMILES	TbREL1 inh	others
CC(C)(C)NC(=O)C(c1ccncc1)N(CC1CCCO1)C(=O)Cn1nnc(-c2ccc(F)cc2)n1 (stereo unspecified)	-5
COc1ccc(OC)c(NC(=O)c2ccc3c(c2)C(=O)N(CC2CCCO2)C3=O)c1 (stereo unspecified)	9
Cc1onc(-c2c(F)cccc2Cl)c1C(=O)Nc1cc(S(=O)(=O)N2CCCCC2)ccc1O	22*	TbREL1 conf=2
C#CCOCCOCCOCCNc1nc(N2CCOCC2)nc(N2CCN(C(=O)CCCCCCCCCCNC(=O)[C@H](CO)n3cc(CCCSC)nn3)CC2)n1	-3
CCOC(=O)CCCCC(=O)c1[nH]c(=O)[nH]c1Cn1ccnc1	-2
CCc1nc2ccc(C(=O)NC(C)(C)C)cn2c1N(CC)Cc1cccc(Br)c1	-3
O=C(O)CCc1ccc(-c2ccc(F)cc2)n1CCC(=O)O	34*	TbREL1 conf=1
CN(C(=O)CSc1ncnc2sccc12)c1c(N)n(Cc2ccccc2)c(=O)[nH]c1=O	12*	TbREL1 conf=2
O=C(Nc1ccc(OC(F)(F)F)cc1)c1ccc(S(=O)(=O)N2CCOCC2)o1	2
CC1=CCC(Cc2nc3ccccc3o2)C1(C)C (stereo unspecified)	0
COc1ccccc1C(=O)NCC(=O)NNC(=O)c1cccs1	1
CCN=c1scc(C)n1/N=C/c1ccc(O)c(O)c1O	13*	TbREL1 conf=24*
CC(C)[C@H](NC(=O)OC(C)(C)C)c1cc(C(=O)NCCO)c(N)s1	1
COC(=O)C1=C(C)N(Cc2ccc(C(F)(F)F)cc2)C(=NCc2cccc(C(F)(F)F)c2)NC1c1ccccc1C(F)(F)F (stereo unspecified)	20*	TbREL1 conf=25*
COc1ccccc1CNC(=O)COC(=O)CC1CC2CCC1C2 (stereo unspecified)	5
CCOc1ccc(N(CC(=O)NC(C)(C)C)S(=O)(=O)c2c(C)noc2C)cc1	-1
